For orientation: inhibition means the relative decrease from the control value, in per cent.

The structures appear in SMILES notation. “And” between values parts separate entries of the source, which are not always exact repeats. Identical values can stand only once. Screen size: about 320,000 compounds; about 480 (0.15%) were called active. Cut-off read from the data, not from the text of the source: active = inhibition above about 33%; inactive = the rest. This excerpt belongs to a sample that is enriched for actives. More than one record can exist for a structure, and the calls need not agree.

Lytic switch protein BZLF1 (Epstein-Barr virus (strain B95-8)), sequence (P03206 whole entry, looked up): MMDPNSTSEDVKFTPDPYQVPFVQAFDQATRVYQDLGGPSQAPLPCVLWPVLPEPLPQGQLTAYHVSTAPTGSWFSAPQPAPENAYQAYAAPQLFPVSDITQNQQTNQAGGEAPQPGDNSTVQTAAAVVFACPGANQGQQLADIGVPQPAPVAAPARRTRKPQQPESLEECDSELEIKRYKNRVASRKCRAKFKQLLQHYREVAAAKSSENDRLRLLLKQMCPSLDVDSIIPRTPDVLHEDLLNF

This assay concerns the target Lytic switch protein BZLF1 (Epstein-Barr virus (strain B95-8)) (UniProt P03206). The assay can be described thus: Zta-DNA interaction blockers, Epstein-Barr virus – biochemical, fluorescence polarization, single concentration, counter-screen for EBNA-1 inhibitor project, primary screen (AID 2234). As to conditions: ZTA-DNA binding, at 11 µM, stronger effect = higher value.
In the case of `N#CCSc1nc2ccc(N3CCOCC3)cc2c(=O)n1CCc1ccccc1`, the inhibition is -10.6% (inactive).
Turning to `Clc1ccc(-n2nnnc2CN2CCCCC2)cc1Cl`, the inhibition was 7.74% (inactive).
`Cn1c(N)c(C(=O)COC(=O)/C=C/c2ccc(OC(F)F)cc2)c(=O)n(C)c1=O`: the inhibition is 4.46% (inactive).
On to `CSc1nnc(SCc2nc3sc(C(=O)O)c(C)c3c(=O)[nH]2)s1`, for which the inhibition is 41.9% (active).
The figure for `CCCCC(C(=O)NC(C)(C)C)N(Cc1ccccc1)C(=O)c1snc(C(N)=O)c1N` (stereo not drawn) is -11.4% (inactive); for `Cc1ccc(Cc2cncc(O)c2)cc1S(=O)(=O)O` it is -9.54% (inactive).
With `CN1/C(=c2/s/c(=C3/C(=O)N(c4ccccc4)NC3=Nc3ccccc3)n(C)c2=O)C(C)(C)c2ccccc21`, the inhibition was 7.42% (inactive).
For the molecule `O=C(Cc1ncc(C(F)(F)F)cc1Cl)Nc1cccc(Br)c1`, the inhibition was -13.5% (inactive).
Regarding `COc1ccc(/C=C/CN2CCCC(C(=O)c3cc(F)ccc3F)C2)cc1` (stereo not drawn), the inhibition is -3.1% (inactive).
As to `CN(C(=O)C1CCN(c2ncnc3c2nc2n3CCCCC2)CC1)C1CCCCC1`, the inhibition is -0.51% (inactive).
In the case of `Cn1c(=O)c2c(ncn2CCc2ccccc2)n(C)c1=O`, the inhibition is -0.22% (inactive).
In the case of `FC(F)(F)c1ccc2c3n(nc2c1)CCN=C3c1ccc(Cl)cc1` it was 0.92% (inactive); in that of `Cc1cc(C(=O)OCC(=O)Nc2ccccc2Cl)c(C)o1`, -1% (inactive).
For `O=C(O)Cc1csc(NC(=O)CSc2nnnn2-c2ccc(O)cc2)n1`, the inhibition is 2.08% (inactive).
With `O=S(=O)(c1cccc(-c2nnc(SC(F)F)n2-c2ccccc2)c1)N1CCCCC1`, the inhibition was -1.62% (inactive).
For `Cc1ccc(-c2nn(-c3ccc(F)cc3)cc2C(=O)NCC(c2cccs2)N2CCOCC2)cc1` (stereo not drawn), the inhibition is 2.78% (inactive).
For `CC(=O)Nc1c2c(nn1-c1ccc(C)cc1C)CS(=O)C2` (stereo not drawn), the inhibition is -22.1% (inactive).
The figure for `O=C(CCCCCn1c(=S)[nH]c2ccsc2c1=O)NC1CCCCC1` is 10.7% (inactive); for `COCCCNC(=S)N1CCN(c2nc(-c3cccc(OC)c3)cs2)CC1` it is 0.15% (inactive); for `CCN(CC)c1ccc2oc(=O)c(C)nc2c1` it is 112% (active).
Consider `COC(=O)c1c(-c2ccsc2)oc2ccc(-c3cc(OC)c(OC)c(OC)c3)cc12`, for which the inhibition was -1.27% (inactive).
In the case of `CCCC(C)n1[nH]c(=O)c2c(C)cc(C)nc21` (stereo not drawn), the inhibition was 11.1% (inactive).
For `C=CCn1c(COc2ccc(F)cc2)nnc1SCC(=O)Nc1cccc(S(N)(=O)=O)c1`, the inhibition was 3.26% (inactive).
In the case of `COc1cc(-c2nnc(Cn3cc(C(F)(F)F)ccc3=O)o2)cc(OC)c1OC`, the inhibition is 5.1% (inactive).
With `Cc1cc(OC(=O)c2ccccc2Cl)ccc1N1C(=O)CCC1=O`, the inhibition is -5.62% (inactive).
The figure for `CCCN1CCN(C(=O)CCCNC(=O)c2ccc(Cl)cc2)CC1` is 1.38% (inactive); for `O=C(OCC1O[C@@H](OC(=O)c2cc(O)c(O)c(O)c2)[C@@H](OC(=O)c2cc(O)c(O)c(O)c2)[C@@H](OC(=O)c2cc(O)c(O)c(O)c2)[C@@H]1OC(=O)c1cc(O)c(O)c(O)c1)c1cc(O)c(O)c(O)c1` (stereo partly drawn) it is 56.7% (active).
For `CCn1c(C)nc2cc(C(=O)NNS(=O)(=O)c3ccc(C)cc3C)ccc21`, the inhibition is -11% (inactive).
In the case of `COc1cc(NC(=S)N2CCCC(C)C2)c(OC)cc1Cl` (stereo not drawn), the inhibition was 1.82% (inactive).
With `COc1ccc2c(c1)cc1n2CCN=C1NN`, the inhibition was 8.48% (inactive).
In the case of `CC(=O)Nc1ccc(S(=O)(=O)N(C)c2ccc(OCC(=O)OCC(=O)N3CCCCC3)cc2)cc1`, the inhibition was -11.6% (inactive).
Consider `COc1ccc(N2CCN(C3CCCCC3NS(=O)(=O)c3ccccc3)CC2)cc1` (stereo not drawn), for which the inhibition was -13.4% (inactive).
Take `O=C(NC1CCCCC1)N1CCc2[nH]c3ccccc3c2C1`: the inhibition is -20.7% (inactive).
For `CC1CCCCC1NC(=O)c1cn(C)c2ccc(S(=O)(=O)N3CCOCC3)cc2c1=O` (stereo not drawn), the inhibition was 3.74% (inactive).
Take `CCN(CC)S(=O)(=O)c1ccc(C(=O)N2CCN(C3=NS(=O)(=O)c4ccccc43)CC2)cc1`: the inhibition was -8.64% (inactive).
With `Cc1nc(N)c(Br)c(C)c1Br`, the inhibition was 10.1% (inactive).
`Cn1cnc2c1c(=O)n(Cc1c(Cl)cccc1Cl)c(=O)n2C`: the inhibition is -29.3% (inactive).
`COC(=O)[C@H]1[C@H]2C[C@H]3c4[nH]c5ccccc5c4CCN3C[C@@H]2CC[C@@H]1O`: the inhibition was -2.53% (inactive) and 42.8% (active).
In the case of `CS(=O)(=O)Nc1cccc(C2=NN(C(=O)c3cccc(F)c3)C(c3cccs3)C2)c1` (stereo not drawn), the inhibition was -3.98% (inactive).
For `CC(=O)N(C)c1ccc(NC(=O)C(F)(F)F)cc1`, the inhibition is -2.47% (inactive).
Turning to `Cc1ccccc1CN1C(=O)c2ccccc2Sc2ccc(C(=O)NCCCN3CCOCC3)cc21`, the inhibition was 5.14% (inactive).
In the case of `CC(=O)Nc1ccc(NC(=O)COC(=O)c2ccccc2C(=O)c2ccccc2)cc1` it was 1.75% (inactive); in that of `O=C(NCC(=O)N1CCC2(CC1)NCCc1[nH]cnc12)c1ccc(Br)cc1`, -4.85% (inactive).

These data come from PubChem BioAssay AID2234 (The Scripps Research Institute Molecular Screening Center, 2010).
